AGP1 TOR yeast – alters AGP1-GFP fluorescence in TOR pathway yeast screen | GFP response vs DMSO, % at 10 µM | 0.02% of 320,000 active | S. cerevisiae AGP1-GFP multiplex flow cytometry, 3 h; GFP as percent of DMSO wells;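 active = GFP response relative to DMSO above a set limit, near screen average plus 3 SD, cut at about 150% in these data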;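 also: median GFP channel fluorescence of the gated AGP1 strain per well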
MEP2-GFP yeast – modulators of TOR pathway MEP2-GFP in S. cerevisiae; GFP response vs DMSO, % at 10 µM; AID 2016; 0.51% of 330,000 active; S. cerevisiae MEP2-GFP strain, flow cytometry GFP, 3 h; 100% = DMSO control level;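 active = GFP response versus DMSO above a set limit, roughly screen mean plus 3 SD, cut at about 180% in these data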;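 also: median GFP fluorescence of the barcode-gated MEP2-GFP cells per well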
Efflux pump inh – antifungal efflux pump inhibition, Nile Red retention; inhibition, % at 10 µM; 0.44% of 330,000 active; S. cerevisiae Candida pump triplex;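 active = plate passing quality check with inhibition over a set limit, or well fluorescence over plate mean plus 4 SD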;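 also: Nile Red retained in pooled yeast measured as flow cytometry median fluorescence; 0% = buffer negative control and 100% = Enniatin B positive control; higher means more Nile Red kept so more efflux inhibition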
RPL19A TOR yeast – alters RPL19A-GFP fluorescence in TOR pathway yeast screen. S. cerevisiae RPL19A-GFP strain, flow cytometry, 3 h; stronger effect = lower value. percent response vs DMSO, % at 10 µM. 0.3% of 330,000 active;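 active = percent response vs DMSO below 50%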;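 also: median channel GFP fluorescence of the barcoded RPL19A-GFP strain; ratio of sample median GFP to plate DMSO average so 100% = DMSO; lower means less RPL19A-GFP as with rapamycin TOR inhibition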
CIT2 TOR yeast – modulators of TOR pathway CIT2-GFP in S. cerevisiae; S. cerevisiae CIT2-GFP strain, flow cytometry, 3 h; 100 means same as DMSO wells; GFP response vs DMSO, % at 10 µM; 0.065% of 320,000 active;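 active = GFP response relative to DMSO above a set limit, near the screen mean plus 3 SD, cut at about 150% in these data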;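 also: ratio of well median GFP fluorescence to mean of DMSO wells on the plate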
LAP4 TOR yeast – modulators of TOR pathway LAP4-GFP in S. cerevisiae; S. cerevisiae LAP4-GFP multiplex, flow cytometry GFP, 3 h; median GFP as percent of DMSO wells; 0.34% of 320,000 active; GFP response vs DMSO, % at 10 µM;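 active = GFP response vs DMSO above a set limit, about the screen mean plus 3 SD, cut at about 150% in these data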
LAP4 cherry2 – second confirmation of modulators of TOR reporter LAP4-GFP in yeast; shares compounds with LAP4 TOR yeast; S. cerevisiae LAP4-GFP strain, flow cytometry GFP, 3 h; GFP response vs DMSO, % at 10 µM; 20% of 590 active; AID 2621;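 active = GFP signal as percent of the solvent control above about 150%, meaning raised reporter expression, limit read from the data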;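 also: ratio of well median GFP fluorescence to plate DMSO mean so 100% = DMSO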
MEP2 cherry2 – yeast MEP2-GFP modulation, second cherry pick | shares compounds with LAP4 TOR yeast | S. cerevisiae MEP2-GFP strain, flow cytometry GFP, 3 h | GFP response vs DMSO, % at 10 µM | 10% of 590 active | AID 2622;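 active = GFP signal above 150% of the solvent control wells, that is a rise of more than half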;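 also: median channel GFP fluorescence of all gated yeast cells per well; ratio of median GFP to plate DMSO average so 100% = DMSO level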
RPL19A GFP CP2 – reconfirmed modulator of RPL19A-GFP TOR reporter in yeast | shares compounds with LAP4 TOR yeast | S. cerevisiae RPL19A-GFP strain, flow cytometry GFP, 3 h; stronger effect = lower value; 100% means same as DMSO wells | GFP response vs DMSO, % at 10 µM | 3% of 590 active;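 active = under 65% GFP response relative to DMSO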;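 also: median GFP channel fluorescence per well over the all cells gate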
CIT2 GFP CP2 – yeast CIT2-GFP TOR reporter modulation, second cherry pick; 8% of 590 active; AID 2624; shares compounds with LAP4 TOR yeast; S. cerevisiae CIT2-GFP strain, flow cytometry GFP, 3 h; DMSO control wells read 100%; GFP response vs DMSO, % at 10 µM;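 active = GFP response vs DMSO above about 150%, limit read from the data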;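 also: median green fluorescence per well over all gated yeast cells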
AGP1 GFP CP2 – second confirmation of modulators of TOR reporter AGP1-GFP in yeast; percent response vs DMSO, % at 10 µM; AID 2643; 590 tested, under 10 active; S. cerevisiae AGP1-GFP strain, flow cytometry GFP, 3 h; shares compounds with LAP4 TOR yeast;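 active = over 150 percent of DMSO response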;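 also: median GFP channel fluorescence over all cells without mother daughter split; sample median GFP divided by mean DMSO control so 100% equals DMSO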
Yeast autofluor – yeast s288c autofluorescence artifact, counter-screen. shares compounds with LAP4 TOR yeast. S. cerevisiae s288c, 520 nm autofluorescence, flow cytometry, 3 h; stronger effect = higher value; zero means same as solvent-only cells. fluorescence change (kMESF span) at 33 µM. 610 tested, under 10 active;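 active = fluorescence span over the dose series, or activity score, above about 33, limit read from the data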
The depositor's hits bear a star; . = not tested or not shown. The list is not random: actives were taken first. Their share in the collection is about 1.3%.

SMILES	AGP1 TOR yeast	MEP2-GFP yeast	Efflux pump inh	RPL19A TOR yeast	CIT2 TOR yeast	LAP4 TOR yeast	LAP4 cherry2	MEP2 cherry2	RPL19A GFP CP2	CIT2 GFP CP2	AGP1 GFP CP2	Yeast autofluor
O=C1C(c2ccccc2)=[N+]([O-])c2ccccc21	87	93	0	105	89	160*	116	121	106	120	103	.
Cc1cccc(N2CCN(S(=O)(=O)c3ccc(-c4ccc(=O)[nH]n4)o3)CC2)c1C	103	87	0	93	90	92	.	.	.	.	.	.
CCOc1ccc(-c2nc(CS(=O)(=O)CC(=O)NCc3ccc(F)cc3)c(C)o2)cc1	138	177*	0	86	138	181*	102	101	97	102	101	.
O=C(Nc1cccc(C(F)(F)F)c1)Oc1ccc(Cl)c2cccnc12	70	99	0	95	113	202*	.	.	.	.	.	0.5
CNC(CC(=O)c1ccc([N+](=O)[O-])cc1)C(Cl)(Cl)Cl (stereo not given)	86	82	9.4*	80	81	195*	180*	188*	89	144	82	2
Cc1ccc(S(=O)(=O)N2CCCC2C(=O)NCc2ccncc2)cc1 (stereo not given)	110	112	0	98	161*	100	102	113	100	107	100	0
O=C1Nc2ccc(Br)cc2/C1=C/C(=O)c1ccc2c(c1)OCO2	99	86	0	94	92	131	.	.	.	.	.	-0.4
O=C(NNC(=O)c1sccc1-n1cccc1)c1cccc(Cl)c1	100	89	0	82	88	203*	94	96	101	107	95	.
CCOc1ccc(OCC(=O)c2c(O)c3ccccc3oc2=O)cc1	96	94	0	106	86	98	.	.	.	.	.	.
COc1cccc(C2/C(=C(/O)c3cnn(-c4ccccc4)c3C)C(=O)C(=O)N2CCN(C)C)c1OC (stereo not given)	108	108	0	106	105	102	.	.	.	.	.	.
Cc1cc(-c2cc(C(=O)Nc3ccccc3)on2)nc(NCC2CC2)n1	87	92	0	98	96	108	102	121	103	104	105	.
CCCC(c1nnnn1CCOC)N1CCN(Cc2ccccc2)CC1 (stereo not given)	107	109	0	100	92	95	.	.	.	.	.	.
COc1cc(S(=O)(=O)Nc2cccc3cn[nH]c23)c(OC)cc1C	107	139	0	97	167*	115	111	108	101	102	99	.
CS(=O)(=O)N1N=C(c2ccccc2)CC1c1ccc2c(c1)OCO2 (stereo not given)	125	305*	0	126	243*	243*	.	.	.	.	.	83*
O=C(N/N=C/c1ccccc1)c1ccco1	108	98	0	98	102	119	.	.	.	.	.	.
CCCOc1ccc(C(=O)NNC(=S)NC(=O)c2ccco2)cc1	113	110	0	112	111	154*	.	.	.	.	.	1.1
CC(C)Oc1ccc(C(=O)/C=C2/C(=O)Nc3ccccc32)cc1	102	90	0	89	87	161*	.	.	.	.	.	0.61
O=Cc1c(Sc2ccccn2)nc2ccccn2c1=O	95	107	0	101	100	96	.	.	.	.	.	.
O=C(CN1CCCC1)Nc1ccccc1C(=O)c1ccccc1	107	98	0	101	100	104	.	.	.	.	.	.
C#CCOCCOCCOCCNc1nc(N2CCN(C(=O)CCCCCCCCCCNC(=O)[C@H](CCCCN)n3cc(C)nn3)CC2)nc(N2CCN(C(=O)CCCCCCCCCCNC(=O)[C@H](CCCN=C(N)N)n3cc(C[C@@H](C)CC)nn3)CC2)n1	90	99	0	81	76	191*	102	169*	85	95	109	0
O=C(CNC(=O)c1ccccc1)NCCCSc1ccccc1	103	106	0	103	109	94	.	.	.	.	.	.
O=c1c2sc(-c3ccccc3)cc2nc2n1CCC2	60	101	0	59	72	121	101	101	59*	90	66	0.91
COC(=O)CCC(=O)OC1(C)C(=O)C2=COC(c3ccc(OC)cc3)=CC2=C(Br)C1=O (stereo not given)	18	79	0	39*	49	127	151*	129	72	108	43	2.2
COc1ccccc1C(=O)Nc1ccc(Br)c2cccnc12	100	103	0	103	106	87	.	.	.	.	.	.
CC1CN(C(=O)Cn2cc(S(=O)(=O)CC(=O)N3CCOCC3)c3ccccc32)CC(C)O1 (stereo not given)	117	114	0	105	163*	98	103	100	102	102	100	.
SMILES	AGP1 TOR yeast	MEP2-GFP yeast	Efflux pump inh	RPL19A TOR yeast	CIT2 TOR yeast	LAP4 TOR yeast	LAP4 cherry2	MEP2 cherry2	RPL19A GFP CP2	CIT2 GFP CP2	AGP1 GFP CP2	Yeast autofluor
CC(NC(=O)CSc1nc(C2CC2)n(-c2ccccc2)n1)c1ccco1 (stereo not given)	106	100	0	101	100	102	.	.	.	.	.	.
CCCCN(C)CCCNC(=O)c1cn(CC)c2ccc(S(=O)(=O)N3CCc4ccccc4C3)cc2c1=O	97	87	0	94	105	92	.	.	.	.	.	.
COc1cccc(-n2nnnc2SCC(=O)Nc2ccccc2OC)c1	98	97	0	98	100	97	.	.	.	.	.	.
COC(=O)c1ccc(NC(=O)CN2C(=O)NC3(CCC(C)CC3)C2=O)cc1 (stereo not given)	101	106	0	101	116	98	.	.	.	.	.	.
Cc1cc(C)cc(OCCNC(=O)C2CCN(S(=O)(=O)c3ccccc3)CC2)c1	105	103	0	106	105	104	.	.	.	.	.	.
COc1cc(N=c2ssnc2Cl)c(OC)cc1Cl	73	93	0	90	91	162*	159*	117	91	111	90	0.4
Cn1cc([N+](=O)[O-])c(C(=O)N/N=C/c2cc3c(cc2Br)OCO3)n1	101	110	0	105	109	97	.	.	.	.	.	.

Screening data (PubChem)
